Structures are written as SMILES. Values joined by “and” are separate entries in the source; they are usually repeats but may differ in a detail not shown here. Equal entries are not always repeated.

The values that follow come from PubChem BioAssay AID651871 (Sanford-Burnham Center for Chemical Genomics, 2012).

For this assay, the system named is HL-1. Briefly: cardiomyocyte survival under oxidative or metabolic stress – cell-based, panel, H9c2 and HL-1, ATP luminescence, set 2, SAR follow-up (AID 651871).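 Note: cells exposed to stressor for 2 h before ATP readout; reference of the scale not given here.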 The conditions noted are these: H9c2/HL-1 cardiomyocytes, 2-deoxyglucose stress, with 2-deoxyglucose, run 4, at 79 µM (top of the series).
As to `CCOC(=O)c1cccc(NC(=O)CNC(=O)c2cc(-c3cc(OC)c(OC)c(OC)c3)nc3ccccc23)c1`, the activity (protection/inhibition) was 54.1%.

As to `COc1ccc2nc(-c3cc(OC)c(OC)c(OC)c3)cc(C(=O)NCC(=O)Nc3ccc(C(C)=O)cc3)c2c1`, the activity (protection/inhibition) was found to be 68.7%.

Turning to `COc1ccc2c(c1OC)C(=O)N1c3ccccc3C(=O)N(Cc3cccc(Cl)c3Cl)C21` (stereo not drawn), the activity (protection/inhibition) was 33.5% and -8.11%.
